Compound activity deposited in PubChem by National Center for Advancing Translational Sciences (NCATS).
An excerpt weighted towards active compounds, which were near 2.4% of everything screened.
POLH inh = inhibitors of human DNA polymerase eta | recombinant Pol eta, fluorescent DNA replication assay | Q9Y253 | Potency, µM (series often up to 114 µM), for the others: at the top dose activity change, negative = inhibition, actives largely listed as inhibitors | hit rate 1.2% among 390,000; further: on the % scale 0 is the no-effect control and ±100 the full control effect
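Fluorescent replication assay: 50 nM final substrate added after a 15 min room-temperature compound preincubation with 10 nM enzyme. Signal taken at 0 min and again at 10 min.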
Pol beta inh = inhibitors of human DNA polymerase beta; Pol beta primer extension/strand displacement, fluorescence kinetic; Potency, µM (series often up to 114 µM), for the others: at the top dose activity change, negative = inhibition, hits mostly inhibitors; hit rate 1.3% among 340,000; AID 485314; further: on the % scale 0 is the no-effect control and ±100 the full control effect
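Homogeneous kinetic assay of primer extension and strand displacement by 10 nM Pol beta, preincubated 15 min at room temperature with compound before 50 nM substrate (final) was added. Read at 0 and 10 min; four-parameter Hill fit.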
POLK inh = DNA polymerase kappa (human) inhibition. purified Pol kappa, fluorescent DNA synthesis assay, 10 min. hit rate 0.53% among 400,000. Potency, µM (series often up to 107 µM), without a hit: at the highest dose activity, negative = inhibition, usual class: inhibitors. Q9UBT6; further: on the % scale 0 is the no-effect control and ±100 the full control effect
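First, compounds were pin-transferred onto 10 nM Pol kappa. After 15 min at room temperature, substrate was added to 50 nM final. Fluorescence was then measured kinetically at 0 and 10 min.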
FEN1 inhibitor = human FEN1 inhibition | Potency, µM (titrated, usually from 114 µM), without a hit: top-dose activity change, negative = inhibition, hits mostly inhibitors | Recombinant FEN1 flap cleavage, fluorescence, 15 min | P39748 | hit rate 0.35% among 390,000; further: on the % scale 0 is the no-effect control and ±100 the full control effect; nearly all actives have a fitted effect of over 65% in size
Target sequence (P39748 whole entry, looked up): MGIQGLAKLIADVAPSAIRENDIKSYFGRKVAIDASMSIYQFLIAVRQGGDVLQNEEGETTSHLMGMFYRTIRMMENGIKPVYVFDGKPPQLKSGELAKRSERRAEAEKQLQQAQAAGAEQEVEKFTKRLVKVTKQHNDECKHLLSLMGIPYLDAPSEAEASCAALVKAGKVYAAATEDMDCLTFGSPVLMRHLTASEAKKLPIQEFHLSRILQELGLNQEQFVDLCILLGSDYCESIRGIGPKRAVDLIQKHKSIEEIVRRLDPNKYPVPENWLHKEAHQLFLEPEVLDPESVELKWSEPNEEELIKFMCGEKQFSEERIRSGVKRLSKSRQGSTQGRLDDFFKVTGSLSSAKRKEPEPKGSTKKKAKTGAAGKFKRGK
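Concentration–response screening of FEN1 (10 nM): 15 min compound preincubation at room temperature, reaction started with 50 nM substrate and read at 0 and 15 min. Corrected, normalized data were fitted by a four-parameter Hill equation.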
Pol iota inh = DNA polymerase iota (human) inhibition | Potency, µM (top dose mostly 115 µM), inactives show top-dose activity, negative = inhibition, usual class: inhibitors | Pol iota fluorescent replication assay, 10 min | hit rate 1% among 390,000 | AID 588590
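Fluorescent replication assay read twice, at 0 min and 10 min after adding 50 nM (final) substrate. Enzyme (10 nM) and compounds were first incubated 15 min at room temperature; enzyme-free buffer wells were negative controls.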
TDP1 block = blocks human tyrosyl-DNA phosphodiesterase 1. Potency, µM (top dose mostly 130 µM), for inactives: at the highest dose activity change, negative = inhibition, usual class: inhibitors. recombinant TDP1, AlphaScreen DNA substrate cleavage. hit rate 0.28% among 350,000; further: on the % scale 0 is the no-effect control and ±100 the full control effect; nearly all actives have a fitted effect of over 40% in size
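Recombinant E. coli-expressed Tdp1 (1 nM) preincubated with compound 15 min at RT, then 5'-biotin/3'-phosphotyrosine-FITC DNA substrate (15 nM) added for 5 min. AlphaScreen beads (10 ug/ml) added, 10 min RT; tyrosine-FITC cleavage read as signal loss.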
Starred values were filed as active, the others as inactive; ? = inconclusive; . = no result given; ! = not active in a repeat; [ ] = dose if it differs, or a comment. The call rests on the fitted dose curve; in most records, active means well fitted curve in the direction sought with a large enough effect; inconclusive means small, poorly fitted or top-dose-only effect, or another doubt; inactive means no such curve, though single readings can be large; an effect the other way counts as inactive or inconclusive. Potency means the concentration at half of the fitted maximal effect.

SMILES	POLH inh	Pol beta inh	POLK inh	FEN1 inhibitor	Pol iota inh	TDP1 block
N=C(N)SCc1cccc2c(=O)cc(-c3ccccc3)oc12	.	.	-18.9%	50.1µM*	-24.7%	.
COc1ccc2c(CC(=O)N3CCN(S(=O)(=O)c4ccc(F)cc4)CC3)coc2c1	31.6µM*	.	?	-9.8%	?	-6.9%
Cc1cc(/C=C/c2ccnc3ccccc23)ccc1N(C)C	.	.	-4.8%	?	-5.1%	.
Cc1c(CCC(=O)O)c(=O)oc2cc3occ(-c4ccc(Cl)cc4)c3cc12	22.4µM*	?	-7.0%	?	?	.
CN(C)CCCN1C(=O)c2cc3ccccc3cc2C1=O	-2.6%	25.3%	-12.5%	0.7%	-13.9%	1.6%
CC[n+]1ccnc2ccccc21	.	.	-24.2%	?	-12.6%	.
O=C(CSc1nc2nc(-c3cccs3)cc(C(F)(F)F)c2c(=O)[nH]1)Nc1ccc(F)c(F)c1	31.6µM*	28.2µM*	?	?	?	-3.6%
O=c1[nH]c2ccccc2c2nc(-c3cccc(S(=O)(=O)N4CCCC4)c3)nn12	-6.6%	-0.2%	10.6%	6.3%	30.9%	.
N#C/C(=C\c1ccc(Sc2ccc(Cl)cc2)o1)c1nc2ccccc2[nH]1	?	15.8µM*	-8.1%	?	?	-8.9%
COc1ccc(NC(=S)Nc2ccc3nsnc3c2)cc1	7.08µM*	-0.1%	0.4%	?	3.55µM*	0.0%
Nc1ccc(/C=C/c2ccnc3ccccc23)cc1	.	.	3.1%	-7.4%	15.8%	.
COc1ccc(NC(=O)/C(Cl)=C(/Cl)S(=O)Cc2ccccc2)cn1 (stereo unspecified)	-15.9%	19.5%	-12.3%	-17.6%	31.6µM*	4.7%
COc1cc(OC)c(/C=C/c2nccc3ccccc23)c(OC)c1	.	.	?	3.98µM*	?	.
O=C(CCN1C(=O)/C(=C/c2ccccc2)SC1=S)NC1CCS(=O)(=O)C1 (stereo unspecified)	-16.2%	16.7%	-10.7%	17.1%	69.2%	2.2%
CC[C@]12c3[nH]c4cc(-c5ccco5)ccc4c3CCN1C(=O)[C@@H](CC(=O)NCCC1=CCCCC1)C[C@@H]2C(=O)N1CCN(C(=O)c2ccco2)CC1	-9.7%	.	28.2µM*	-7.3%	7.94µM*	0.1%[56.1 µM]
Nc1nc(Nc2cc(F)cc(F)c2)nc(NC2CCCC2)n1	.	.	.	.	.	1.2%
CCOC(=O)c1c(N)sc(N)c1C(=O)OCC	-19.9%	0.0%	-13.9%	6.9%	9.1%	5.3%
Cc1cc2ccccn2c1C(=O)c1nc(NCc2ccccc2)ncc1Cl	-12.0%	3.8%	4.3%	2.9%	79.4µM*!	7.7%
Cc1ccc2c(CC(=O)NNC(=O)c3ccccc3O)coc2c1	?	.	-38.9%	2.1%	44.7µM*	0.3%
O=C1c2ccccc2C(=O)N1c1cc(=O)c2ccccc2[nH]1	.	.	.	.	.	1.9%
O=C(O)C1C2C=CC(C2)C1C(=O)NCc1cccs1 (stereo unspecified)	-12.5%	?	0.1%	-3.6%	47.4%	44.7µM*
O=C(c1ccccc1)c1ccc[nH]1	-9.3%	.	3.1%	0.8%	22.9%	.
NC(N)=NCCC[C@H](NC(=O)CNC(=O)c1ccccc1)C(=O)Nc1cc(C(F)(F)F)ccc1Cl	.	.	.	.	.	-3.2%
